High-throughput results from PubChem BioAssay.
gsp antagonist = antagonists of gsp mutant (McCune-Albright syndrome); AID 624288; 0.4% of 340,000 active; Potency, µM (series often up to 76.9 µM), inactives show at the top dose activity change, negative = inhibition, usual class: inhibitors; gsp-mutant cells, cAMP HTRF, 30 min; calls by dose curve; cell line not stated here;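 further: intracellular cAMP measured with PDE inhibitor Ro 20-1724 present during compound exposure; potency means the concentration at half of the fitted maximal effect; on the % scale 0 is the no-effect control and ±100 the full control effect; nearly all actives have a fitted effect of over 65% in size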
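Cells, 2000/well, grown 16–24 h in DMEM 10% FBS with 0.5 mg/ml G418, then compounds plus […] (300 uM addition stock), 30 min at 37C. cAMP read by HTRF (cAMP-d2 and anti-cAMP antibody-K in lysis buffer) after 30 min RT.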
Akt phos inh = inhibitors of Akt phosphorylation | Neuro2A IGF-stimulated pAkt S473 HTRF, 20 min; stronger effect = lower value | activity change, % for hits at 50 µM | 0.32% of 360,000 active | AID 651550; in the data active means activity change below about -80%; inconclusive means mostly about -51% to -80%; further: on the % scale 0 is the no-effect control and ±100 the full control effect
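Single-point screen (50 µM final compound) in Neuro2A cells stimulated 20 min with 6 nM IGF at 37 deg C. After lysis, Ser473-phosphorylated Akt read by HTRF (ex 330 nm, em 615/665 nm) as the 665/615 ratio.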
RXFP1 antagonist = antagonists of human relaxin receptor RXFP1; Q9HBX9; HEK293-RXFP1, relaxin-stimulated cAMP HTRF, 30 min; stronger effect = lower value; activity change, negative = inhibition, % at 57.5 µM; 0.59% of 350,000 active;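 active means activity change of -60% or lower, but not beyond a set lower limit; inconclusive means change between -60% and -40%, or beyond the set limit; inactive means change above -40%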; further: on the % scale 0 is the no-effect control and ±100 the full control effect
Target sequence (Q9HBX9 whole entry, looked up): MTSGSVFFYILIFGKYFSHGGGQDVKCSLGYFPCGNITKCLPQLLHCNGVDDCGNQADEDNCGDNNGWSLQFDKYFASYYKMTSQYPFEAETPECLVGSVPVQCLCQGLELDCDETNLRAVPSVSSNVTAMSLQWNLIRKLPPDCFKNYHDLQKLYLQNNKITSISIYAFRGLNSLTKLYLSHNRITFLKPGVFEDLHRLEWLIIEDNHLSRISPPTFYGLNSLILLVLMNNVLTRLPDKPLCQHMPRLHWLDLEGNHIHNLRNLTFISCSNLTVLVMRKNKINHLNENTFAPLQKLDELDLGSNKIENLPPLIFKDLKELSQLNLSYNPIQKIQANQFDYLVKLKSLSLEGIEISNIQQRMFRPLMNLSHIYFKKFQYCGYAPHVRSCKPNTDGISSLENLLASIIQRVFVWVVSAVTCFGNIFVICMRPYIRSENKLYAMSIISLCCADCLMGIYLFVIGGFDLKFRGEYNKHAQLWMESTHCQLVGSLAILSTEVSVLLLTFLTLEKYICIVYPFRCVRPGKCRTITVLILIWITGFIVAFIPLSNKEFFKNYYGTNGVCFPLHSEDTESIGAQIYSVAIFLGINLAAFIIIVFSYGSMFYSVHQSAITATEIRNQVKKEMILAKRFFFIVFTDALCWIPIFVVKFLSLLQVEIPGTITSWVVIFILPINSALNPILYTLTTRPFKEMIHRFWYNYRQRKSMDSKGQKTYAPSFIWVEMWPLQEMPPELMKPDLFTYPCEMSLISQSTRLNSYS
RXFP1 agonist = agonists of human relaxin receptor RXFP1 | AID 2676 | 0.3% of 370,000 active | Q9HBX9 | HEK293T-RXFP1 cAMP TR-FRET, 30 min; response scale: percent of porcine relaxin response, buffer zero | Potency, µM (doses to about 57.5 µM), inactives show at the highest dose activation, actives largely listed as activators; active means well fitted activation curve with a large enough effect; inconclusive means small, poorly fitted or top-dose-only effect; further: potency means the concentration at half of the fitted maximal effect; on the % scale 0 is the no-effect control and ±100 the full control effect; nearly all actives have a fitted effect of over 60% in size
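Agonist response is measured as cAMP accumulation in an RXFP1-transfected HEK293T line under PDE4 inhibition. Values are scaled between buffer-only and 29 nM porcine relaxin, and EC50s come from standard Hill equation fits.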
gsp agonist = gsp mutant agonism; gsp mutant cells, cAMP HTRF, 30 min; Potency, µM (highest dose often 76.9 µM), for inactives: top-dose activation (cAMP increase), hits mostly activators; 0.13% of 340,000 active; active means well fitted activation curve with a large enough effect; inconclusive means small, poorly fitted or top-dose-only effect, or another doubt; inactive means no such curve, though single readings can be large or run the other way; cell line not stated here;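 further: phosphodiesterase inhibitor Ro 20-1724 added with compounds to block cAMP breakdown; potency means the concentration at half of the fitted maximal effect; nearly all actives have a fitted effect of over 60% in size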
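Cells in DMEM/10% FBS with G418 were pretreated with compounds in DMSO plus […] (300 uM stock) for 30 min at 37C. cAMP was measured by HTRF (cAMP-d2 plus anti-cAMP antibody-K) after 30 min at room temperature.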
* hit, by the source's call; i = inactive; ? = inconclusive; . = no result given; ! = not active in a repeat; [ ] = dose if it differs, or a comment. An excerpt weighted towards active compounds, which were near 1.3% of everything screened.

SMILES | gsp antagonist | Akt phos inh | RXFP1 antagonist | RXFP1 agonist | gsp agonist
CCCCNC(=O)Cn1cnc2c(cnn2-c2ccc(C)c(C)c2)c1=O | 7% | -84%* | 6 | -2% | -18%
CC(C)=CCC/C(C)=C/CC/C(C)=C/CCC(=O)OC/C=C(\C)CCC=C(C)C | . | . | -11 | . | .
COc1cc(C2C(C(=O)c3cc4ccccc4o3)=C(O)C(=O)N2c2cc(C)on2)cc(OC)c1OC (stereo not given) | 1% | i | 6 | ? | ?
CCOc1cc2[nH]c(=O)n(CCCC(=O)N3CCN(c4ccc(OC)cc4)CC3)c(=O)c2cc1OCC | . | . | -2 | 0% | .
COc1ccc(-n2c(=O)c3ccc(C(=O)NCc4ccc(C)cc4)cc3n(CC(=O)Nc3cccc(F)c3)c2=O)cc1 | . | . | . | 32µM* | .
Cc1cccc(CS(=O)(=O)c2ncc(Cl)c(C(=O)NCc3ccccc3)n2)c1 | -6% | i | -62*! | -1% | -42%
COC(=O)C1=C(C)C(c2ccc(OC)cc2OC)NC(=O)N1 (stereo not given) | 11% | -117%* | -4 | 0% | 5%
CCC1CN(C(=O)N2CCC(C(=O)NCc3cccc(C)c3)CC2)c2ccccc2O1 (stereo not given) | . | . | -24 | 0% | .
CCC(=O)N1CCc2cc(Br)cc(S(=O)(=O)N3CCCC(C(=O)Nc4cccc(Cl)c4C)C3)c21 (stereo not given) | . | . | . | -2% | .
O=C1CSc2ccc(C(=O)O)cc2N1 | -1% | i | -77* | 0% | 28%
CCCCCCCCCCCCCCCCCCN(C)C | . | . | 22 | . | .
O=C(C=Cc1ccccc1O)c1ccccc1O | -8% | i | -66* | . | -34%
Cc1cc(C(=O)CSc2nc3ccccc3c(=O)n2C)c(C)n1CC1CCCO1 (stereo not given) | . | . | . | 3% | .
COc1cc(OC)c(NC(=O)c2cc3ccccc3cc2O)cc1Cl | 32µM* | i | -19 | . | -4%
CCOC(=O)c1c(C)nc2sc3c(=O)n(-c4ccc(C(C)=O)cc4)cnc3c2c1-c1ccc(OC)cc1 | 0% | -108%* | -10 | 1% | 5%
COc1cccc(OCCCCCCN2CCOCC2)c1 | 8% | . | -10 | 1% | -15%
COC(=O)c1ccccc1-c1ccc(/C=N/Nc2nc(N3CCCC3)nc(N3CCCC3)n2)o1 | 25µM* | i | ? | 10% | 0%[15.4 µM]
CCn1c(SCC(=O)Nc2sccc2C(N)=O)nnc1C1CC1 | 50µM* | i | -12 | 1% | 5%
Cc1ccc(CN(Cc2ccco2)C(=O)COc2ccc(C(C)C)cc2)cc1 | . | . | -32 | 0% | .
O=C(N/N=C/c1c[nH]c2c1ccc1ccccc12)c1ccc([N+](=O)[O-])cc1 | -7% | i | -68* | -2% | -2%[15.4 µM]
CC(C(=O)Nc1nc(-c2ccc(F)c(F)c2)cs1)N1C(=O)C2CC=CCC2C1=O (stereo not given) | 35µM* | i | ? | 1% | -3%
N#Cc1cc2c(=O)n3ccccc3nc2n(CCCN2CCOCC2)c1=O | 21% | i | 9 | 18% | 35µM*
CCOC(=O)C1CCN(C(=O)c2oc3ccc4c(c3c2C)C(O)CC2(CCCCC2)O4)CC1 (stereo not given) | 0% | i | -94* | 0% | -1%
CCOc1ccc(N2CC(C(=O)NCCc3ccc(OC)c(OC)c3)CC2=O)cc1 (stereo not given) | 2% | -107%* | -2 | 2% | 21%
CC1(C)CC[C@]2(C(=O)O)CC[C@]3(C)C(=CC[C@@H]4[C@@]5(C)CC[C@H](O[C@@H]6O[C@H](C(=O)O)[C@@H](O)[C@H](O[C@@H]7OC[C@H](O)[C@H](O)[C@H]7O)[C@H]6O)C(C)(C)[C@@H]5CC[C@]43C)[C@@H]2C1 | 45µM* | i | . | . | .
SMILES | gsp antagonist | Akt phos inh | RXFP1 antagonist | RXFP1 agonist | gsp agonist
NC(=S)n1[nH]c(-c2ccc([N+](=O)[O-])cc2)c(N=Nc2cccc([N+](=O)[O-])c2)c1=O | 14µM* | i | -30 | -2% | -39%
COc1ccc(Nc2nc3ccccc3c3nnc(C)n23)cc1Cl | . | . | -6 | 1% | .
Cn1c2c(c(=O)n(C)c1=O)C(C(F)(F)F)(C(F)(F)F)N=C(c1ccccc1Cl)N2 | ? | i | -6 | 1% | 5%
OCc1ccccc1O | . | . | -12 | . | .
Cc1cc(NC(=O)CCCC(=O)OCC(F)(F)C(F)F)cc(C)c1C(=O)O | 0% | -112%* | -15 | 2% | ?
Cc1cc(C(=O)COC(=O)c2ccc(O)cc2O)c(C)n1-c1ccc(OC(F)F)cc1 | -18% | i | ? | 0% | -16%
COc1ccc(-c2csc(NC(=O)c3ccccc3NS(=O)(=O)c3ccc(F)c(F)c3)n2)cc1 | 32µM* | i | -27 | 1% | -13%[15.4 µM]
CCCCS(=O)(=O)c1oc(-c2ccc(F)cc2)nc1S(=O)(=O)c1ccccc1 | . | . | -81* | 1% | .
CCOc1cc(CNC(=O)c2ccc3nc(C(C)C)oc3c2)cc(OCC)c1OCC | . | . | . | 3% | .
C[C@@H]1CC(=O)NN=C1c1ccc(NN=C(C#N)C#N)cc1 | . | . | -14 | . | .
CCN1CCN(c2nc3c(S(=O)(=O)c4ccc(Br)cc4)nnn3c3ccsc23)CC1 | . | . | 3 | ? | .
Cc1nnc(NC(=O)CSc2nc3ccccc3o2)s1 | -2% | i | -8 | -1% | -1%
Cc1cccc(NC(=O)CN2CCN(C(=O)c3ccc(-c4nc5ccccc5s4)o3)CC2)c1C | ? | i | -33 | 0% | -13%[15.4 µM]
CCc1ccc(NC(=O)c2cc3nc(-c4ccc(C)cc4)cc(C(F)(F)F)n3n2)cc1 | . | . | . | 3% | .
O=C(CSc1ncc2c(n1)-c1cc(Cl)ccc1N(Cc1ccccc1)S2(=O)=O)NCc1ccccc1 | . | . | . | 2% | .
O=C(CCCSc1ccccc1)Nc1nc(-c2ccccn2)cs1 | 13% | -106%* | -21 | -1% | -12%
Cc1ccc(Cl)cc1NC(=O)C(C)n1nnc2sc3c(c2c1=O)CCCC3 (stereo not given) | . | . | -7 | 6% | .
Clc1ccccc1/C=C/C=N/Nc1nc(N2CCOCC2)nc(N2CCOCC2)n1 | 13µM* | i | -23 | -1% | -7%[15.4 µM]
CC(=O)N1CCC(C(=O)Nc2ccccc2)(N(Cc2ccccc2)C(=O)c2cccnc2)CC1 | 6% | -113%* | 2 | -2% | -63%
Cc1ccc(OC(F)F)c(NC(=O)Nc2cccc(C(F)(F)F)c2)c1 | 35µM* | i | -30 | 0% | -1%
O=C(NCC(c1cccs1)S(=O)(=O)c1cccs1)c1ccc(Cl)cc1 (stereo not given) | . | . | . | 1% | .
CCN1CCN(C(c2ccc(SC)cc2)c2c(O)cc(C)n(CCOC)c2=O)CC1 (stereo not given) | . | . | 2 | 9% | .
Cn1c(CSc2nc3ccccc3s2)nnc1SCC(=O)NCCCN1CCOCC1 | 17% | -136%* | 7 | 1% | 1%
Cc1cccc(OCC(=O)N/N=C/c2ccc(N(C)C)cc2)c1 | -13% | i | -102* | -1% | 21%
CC1CN(c2ccc([N+](=O)[O-])c(NCCOc3ccc(Cl)cc3)c2)CC(C)N1 (stereo not given) | 2% | i | -97* | 2% | -12%
CCOc1ccc(/C=C/[N+](=O)[O-])c2ccccc12 | -2% | i | -69* | 2% | 5%
